Measurements: ChEMBL document CHEMBL3988442, “University of Dundee, Small-Polar-MMV Screening Library” (2021)
The whole screen tested about 48,000 compounds, of which about 13,000 (27%) showed an effect of 50% or more. The list shows a part of the results.

The molecules below were run on Wolbachia pipientis (assay: Anti-Wolbachia Cell-Based Screen). Conditions: 5 µM.
Type: functional
Set-up: scale not given: in the data most compounds retested in dose-response had high values

Compound | Percent Effect [%]
COCc1ncc(-c2nccn2CCn2cnnc2)cn1 | 95.42
COC(=O)CC(c1cnn(C)c1)c1oc(C)cc(=O)c1O (stereo not given) | 15.74
N#Cc1ccc(OCCOc2ccccc2C(=O)N2CCOCC2)cc1 | 2.422
CN(C)C(=O)C1CCCN1C(=O)c1ccc(Cn2ccnc2)o1 (stereo not given) | -6.024
O=C(C1=CCCC1)N1C[C@@H]2COC[C@]2(COCC2CC2)C1 | 119
COC(=O)C(O)C1CCN(CCc2ccncc2)CC1 (stereo not given) | -5.946
CN(C(=O)NCCCNc1ccccn1)C1CCS(=O)(=O)C1 (stereo not given) | -6.562
CCc1n[nH]c(C2CN(C(=O)c3ccnc(C4CC4)n3)CCO2)n1 (stereo not given) | 101.3
CN(C)CCNC(=O)c1ccc(OC2CCN(C3CCC3)CC2)c(Cl)c1 | -4.706
CC(C)CCN(C(=O)c1ccc(-n2ncc(C#N)c2N)cc1)C1CC1 | 92.49
CS(=O)(=O)NCC(=O)NC(Cc1ccccc1)C1CCCC1 (stereo not given) | -11.78
CSCC(=O)N(Cc1ccccn1)Cc1ccccc1C | -1.935
COCCN1CCC(c2ncc(C(=O)N3CCOCC3)c(C)n2)CC1 | 139.1
O=C(c1ccccn1)N1C[C@@H]2OCC(=O)N(CC3CCCCC3)[C@@H]2C1 | 1.178
O=C(CN(Cc1ccco1)C1CC1)N1CCCCCC1 | 130.6
CN(Cc1nc2ccsc2c(=O)[nH]1)CC1CCCCC1 | -1.437
CCC(CO)N(Cc1ccsc1)Cc1c(C)nn(C)c1Cl (stereo not given) | 83.51
CC(=O)Nc1nc(CN2CCCC2Cn2cccn2)cs1 (stereo not given) | -22.51
Cc1nnc(C[C@@H]2COC[C@H]3CN(C(=O)C4=CCCC4)C[C@@H]23)o1 | -9.93
COc1c(CNCCNC(=O)c2ccc(C)cc2)c(C)nn1C | -13.57
O=C(NCCNc1ncccn1)c1scnc1Cl | 2.928
c1ccc(CCc2noc(CN3CCC(N4CCSCC4)CC3)n2)cc1 | -3.456
CC(C)Cc1ccc(S(=O)(=O)NCCCN2CCNC(=O)C2)cc1 | 7.437
O=C1[C@H]2CN(c3cnccn3)C[C@H]2CN1CC1CC1 | -18.33
Cc1ccc(CC2COCCN(Cc3ccccc3)C2)nc1 (stereo not given) | 76.14
O=C(NCc1nc(C2CCCCC2)no1)C1CC(=O)N(C2CCCC2)C1 (stereo not given) | -9.19
O=c1ccc(-n2ccnc2)nn1CCNS(=O)(=O)c1ccc(Br)cc1 | -0.5803
CCOc1ccnc(N2CCN(Cc3ncccc3C)CC2)n1 | -12.42

Compound | Percent Effect [%]
N#Cc1ccc(N2CCC3(CC2)COCCN3Cc2cccnc2)cc1.O=C(O)C(F)(F)F | -19.62
CS(=O)(=O)N1CC[C@]2(C[C@@H](OCC3CCC3)CO2)C1 | 0.0763
CSCC(C)(O)CNC(=O)Nc1ccc(C)cc1Br (stereo not given) | 7.748
CCN1CCN(CC(O)c2ccc(Br)cc2)CC1 (stereo not given) | 16.45
Cc1ccc([C@@H]2CN(C(=O)c3csc(C)n3)C[C@H]2NC(=O)C2CC2)cc1 | -2.75
O=C(O)C(F)(F)F.O=C([C@@H]1C[C@@H]2CCN(C3CCOCC3)C[C@@H]2O1)N1CCCC1 | 130.2
COC(=O)COc1nc(CC(C)C)c2c(c1C#N)CCCC2 | 13.1
O=C(NC1CCCCC1)C1CCCN(C(=O)Nc2ccccn2)C1 (stereo not given) | 6.063
Cc1cccc(CN2CCCC3(CCC(=O)N3CCN(C)C)CC2)n1.O=C(O)C(F)(F)F.O=C(O)C(F)(F)F (stereo not given) | 115.9
O=C(CC1CC1)NC1CCc2c(ccc(=O)n2CC2CC2)C1 (stereo not given) | -16.88
O=C(COc1cccnc1)N1CCCC(n2cccn2)C1 (stereo not given) | -8.892
CSc1ccc(C(CNC(C)=O)N2CCc3sccc3C2)cc1 (stereo not given) | 95.64
Cc1ccc2c(c1)SCC(=O)N2CC(=O)N1CCC[C@H]1c1nc(C)no1 | 9.485
COc1ccc(-c2cc(C3CCCNC3)ccn2)cc1.Cl (stereo not given) | 198.3
Nc1cc2c(nn1)CCN(C(=O)c1csc(-c3ccccc3)n1)C2 | 1.599
Fc1cnc(N2CCOC3(CCN(Cc4ccsc4)CC3)C2)nc1.O=C(O)C(F)(F)F.O=C(O)C(F)(F)F | -10.48
Cc1cccc(-c2nc(CN(Cc3cccs3)CC3CCCO3)no2)c1 (stereo not given) | 0.4556
Cc1cccc(CN2CCc3[nH]nc(C(=O)N(C)C)c3C2)n1.O=C(O)C(F)(F)F | -6.855
CCc1cnc(N2C[C@@H](NC(=O)c3cscn3)[C@H]3COC[C@H]32)nc1.O=C(O)C(F)(F)F | -6.299
COCCC1(CO)CCCN(Cc2cc(C(F)(F)F)ccc2F)C1 (stereo not given) | 0.6502
CN(C)C(=O)N1C[C@H]2CC[C@@H]1CN(C1Cc3ccccc3C1)C2 | 7.395
Cc1cccc(CNC2CCN(CCc3ccncc3)CC2)c1C | -28.44
Cn1cc(CCNCC2CNc3ccnn3C2)cn1 (stereo not given) | -8.259
N#CCCN(CC(=O)Nc1ccc(Br)cc1Cl)Cc1cccnc1 | -15.5
CNC(=O)C(C)CNC(=O)c1coc(COc2cccc(F)c2F)n1 (stereo not given) | -14.56
CC(C)C(O)CNC(=O)CCCc1ccccn1 (stereo not given) | -2.211
CCCS(=O)(=O)CC(=O)N1CCN(CC2CC2)c2ccccc21 | -17.3
